These results are taken from PubChem BioAssay.

Inconclusive results are not listed. Calls of active or inactive are those of the source. Unless noted, the rule behind the calls is not given here.

In assay [1] the target is ATP-dependent translocase ABCB1 (Homo sapiens) (UniProt P08183). Description: P-glycoprotein substrate transport blockade – cell-based (AID 377; in the data active = fluorescence slope change above about 50%). To be noted: MDR1-expressing cells, fluorescent substrate accumulation slope; stronger effect = higher value; concentration not given here.
The nature of assay [2]: GFP-Q80 aggregate reduction, neuronal-like cells, cell-based, NGF-treated PC12, GFPQ80 (AID 1614).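 Note: lower means fewer inclusions and 0 means no inclusions at all.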 The settings on record: PC12 NGF-treated GFP-polyQ80 inclusion reduction.
Assay [3] is described as follows: viability loss in pontine glioma line – cell-based, SU-DIPG-XIII, MIPE4.0, CellTiter-Glo, qHTS, dose response (AID 1347061; cut-off not given, nearly all actives have AC50 up to about 37 µM;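 note: cells exposed to compound for 48 hours before readout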). The settings on record: CellTiter-Glo ATP luminescence. (ATP-based viability assays read luminescence as a measure of living cells.)
The nature of assay [4]: viability loss in pontine glioma line – cell-based, JHH-DIPG-1, MIPE4.0, CellTiter-Glo, qHTS, dose response (AID 1347062; cut-off not given, nearly all actives have AC50 up to about 27 µM). The settings on record: JHH-DIPG-1 viability, CellTiter-Glo ATP luminescence.
Assay [5] in a line: viability loss in pontine glioma line – cell-based, SU-DIPG-XIII, MIPE5.0, CellTiter-Glo, qHTS, dose response (AID 1347064; cut-off not given, nearly all actives have AC50 up to about 23 µM). To be noted: CellTiter-Glo ATP luminescence.
Assay [6] is described as follows: viability loss in pontine glioma line – cell-based, SU-DIPG-XXV, MIPE5.0, CellTiter-Glo, qHTS, dose response (AID 1347065; cut-off not given, nearly all actives have AC50 up to about 26 µM;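 note: cells exposed to compound for 48 hours before ATP readout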). The settings on record: CellTiter-Glo ATP luminescence.
The nature of assay [7]: growth inhibition of DIPG cells – cell-based, MIPE4.0 library, CellTiter-Glo luminescence, qHTS (AID 1347066; cut-off not given, nearly all actives have AC50 up to about 30 µM;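 note: cells exposed to compound for 48 hours before readout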). To be noted: SU-DIPG-VI viability, CellTiter-Glo ATP luminescence.
Assay [8] can be described thus: growth inhibition of DIPG cells – cell-based, MIPE5.0 library, qHTS (AID 1347068; cut-off not given, nearly all actives have IC50 up to about 30 µM). To be noted: SU-DIPG-XXV viability. (In general: In qHTS, concentration-response curves come from the screen itself.)
Assay [9] in a line: growth inhibition, single agent or in combination, cell-based, chromothripsis tumors, cisplatin or BGB combos (AID 1671449; in the data active = inhibition above about 80%;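 note: cells exposed for 96 hours; 0% = vehicle DMSO and 100% = killing by high DMSO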). The settings on record: LFS_MB_P medulloblastoma cells.
A short description of assay [10]: growth inhibition, single agents and combos, ICB984, cell-based, cisplatin or BGB combos, synergistic combos for chromothripsis tumors (AID 1671451).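 Note: cells exposed for 96 hours before readout; 0% = vehicle DMSO and 100% = killing by high DMSO.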 The settings on record: ICB984 medulloblastoma cells, drug combinations, stronger effect = higher value.
Assay [11] has as its system Hepatitis C virus NS3 helicase. Description: blockers of NS3h binding to ssDNA – biochemical, fluorescence polarization, LOPAC1280 library, primary screen (AID 687035; in the data active = inhibition above about 37%). The settings on record: Purified HCV NS3 helicase, Cy5-dT15 ssDNA binding fluorescence polarization; stronger effect = higher value; concentration not given here. On the technique in general: Polarisation of emitted light reports the rotation of a fluorescent probe.

A short description of assay [12]: compounds altering Cy5-DNA-NS3h complex signal – biochemical, LOPAC1280, artefact control for HCV NS3 helicase inhibitor project (AID 687037). To be noted: Cy5-DNA-NS3h complex fluorescence interference counterscreen.
Assay [13] deals with Aerobactin synthetase IucA (Klebsiella pneumoniae). Description: inhibition of K. pneumoniae IucA enzyme – biochemical, Tocris library, absorbance (AID 1345561).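 Note: 100% = enzyme without compound and 0% = no enzyme.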 To be noted: purified IucA enzyme assay, absorbance (OD) read-out; stronger effect = lower value;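 tested at 8 µM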.
A short description of assay [14]: viability loss in pontine glioma line – cell-based, SU-DIPG-IV, MIPE4.0, CellTiter-Glo, qHTS, dose response (AID 1347063; cut-off not given, nearly all actives have AC50 up to about 30 µM;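 note: compound exposure lasted 48 hours before the viability readout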). To be noted: CellTiter-Glo ATP luminescence.
A short description of assay [15]: blockers of cellular phospholipid synthesis – cell-based, LOPAC library, screen 4, primary screen (AID 1347384). The settings on record: animal cells, phospholipid biosynthesis inhibition screen; at 10 µM.
Assay [16] can be described thus: compounds altering circadian rhythm period length – cell-based, LOPAC library, luminescence reporter (AID 2774).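 Note: values are relative to mean of DMSO wells on each plate.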 The settings on record: circadian reporter cells, at 7 µM, actives lie on both sides.
The nature of assay [17]: JHH-DIPG-1 glioma cell viability, MIPE5.0 library, CellTiter-Glo luminescence, qHTS (AID 1347067; cut-off not given, nearly all actives have AC50 up to about 26 µM;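 note: cells exposed to compound for 48 hours before readout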). To be noted: JHH-DIPG-1 glioma viability, CellTiter-Glo ATP luminescence.
Assay [18] is described as follows: viability loss in pontine glioma line – cell-based, SU-DIPG-XVII, MIPE5.0, CellTiter-Glo, qHTS, dose response (AID 1347060; cut-off not given, nearly all actives have AC50 up to about 26 µM). To be noted: CellTiter-Glo ATP luminescence.

Broadly, the inhibition is the relative decrease from the control value, in per cent. Usually remaining activity stands for the signal under treatment as a percentage of the control signal. As usually defined, the AC50 is the midpoint of the concentration-response curve, whichever way the signal moves.

Chain of ATP-dependent translocase ABCB1 (Homo sapiens) (P08183 whole entry, looked up): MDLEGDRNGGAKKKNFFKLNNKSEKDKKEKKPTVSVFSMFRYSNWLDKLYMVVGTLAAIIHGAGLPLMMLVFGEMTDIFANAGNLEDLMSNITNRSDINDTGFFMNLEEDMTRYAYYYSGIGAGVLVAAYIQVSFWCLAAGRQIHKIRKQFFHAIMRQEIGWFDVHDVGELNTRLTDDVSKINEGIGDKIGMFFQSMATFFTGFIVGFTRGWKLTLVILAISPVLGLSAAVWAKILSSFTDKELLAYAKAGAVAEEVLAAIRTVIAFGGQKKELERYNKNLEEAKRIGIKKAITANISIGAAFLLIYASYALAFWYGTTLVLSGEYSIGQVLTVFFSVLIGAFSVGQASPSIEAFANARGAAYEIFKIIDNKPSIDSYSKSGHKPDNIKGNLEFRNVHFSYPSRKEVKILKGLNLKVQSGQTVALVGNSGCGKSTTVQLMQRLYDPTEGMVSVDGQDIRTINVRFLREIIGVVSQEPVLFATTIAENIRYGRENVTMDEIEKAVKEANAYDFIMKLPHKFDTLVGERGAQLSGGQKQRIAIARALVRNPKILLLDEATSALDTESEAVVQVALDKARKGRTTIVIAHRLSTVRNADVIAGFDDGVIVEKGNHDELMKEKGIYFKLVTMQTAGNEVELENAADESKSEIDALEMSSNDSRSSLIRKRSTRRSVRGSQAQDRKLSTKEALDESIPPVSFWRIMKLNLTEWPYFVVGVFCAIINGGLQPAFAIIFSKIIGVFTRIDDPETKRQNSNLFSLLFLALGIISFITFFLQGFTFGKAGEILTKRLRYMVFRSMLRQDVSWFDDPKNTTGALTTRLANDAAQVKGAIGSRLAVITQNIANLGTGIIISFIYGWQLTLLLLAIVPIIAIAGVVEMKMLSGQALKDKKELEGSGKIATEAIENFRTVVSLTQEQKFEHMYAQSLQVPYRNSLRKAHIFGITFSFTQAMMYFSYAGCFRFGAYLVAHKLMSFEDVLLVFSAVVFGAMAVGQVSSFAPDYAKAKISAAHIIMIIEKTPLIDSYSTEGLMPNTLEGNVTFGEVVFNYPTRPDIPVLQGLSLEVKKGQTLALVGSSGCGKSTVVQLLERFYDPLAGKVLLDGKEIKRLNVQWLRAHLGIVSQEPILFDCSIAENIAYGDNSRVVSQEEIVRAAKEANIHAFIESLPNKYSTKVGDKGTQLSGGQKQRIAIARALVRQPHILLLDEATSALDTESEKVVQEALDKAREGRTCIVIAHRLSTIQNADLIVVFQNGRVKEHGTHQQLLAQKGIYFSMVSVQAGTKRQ

On to `CCn1cc(C(=O)O)c(=O)c2cc(F)c(N3CCNCC3)cc21`, for which the fluorescence slope change in assay [1] was 98.4% (active). This compound returned an inclusion score in assay [2] of 2. Also, the outcome in assay [3], in assay [4], in assay [5], in [6], in assay [7] and in assay [8] was inactive. The inhibition in [9] (at 0.5 µM, stronger effect = higher value) is 7.63% (inactive); in [9] (measured here: combination with BGB IC20, at 0.005 µM), -17.9%; in [9] (measured here: combination with BGB IC40, at 0.005 µM), -10.9%; in [9] (measured here: combination with BGB IC40, at 0.05 µM) it was -0.516%; in [9] (measured here: combination with cisplatin, at 0.5 µM, stronger effect = higher value), 9.32%; in assay [9] (measured here: combination with cisplatin, at 5 µM, stronger effect = higher value), -19.2%. For the same compound, the inhibition was -26.7% in [10] (BGB IC20 combo, at 0.005 µM); -18.2% in assay [10] (BGB IC40 combo, at 0.005 µM); -41.7% in [10] (BGB IC40 combo, at 0.05 µM); -9.23% (inactive) in [10] (at 0.5 µM); -41.7% in assay [10] (cisplatin combo, at 0.05 µM); -13% in [10] (cisplatin combo, at 0.5 µM). In addition, the inhibition was -17.2% in assay [10] (cisplatin combo, at 5 µM) and -7.24% in [10] (measured here: 5 uM single agent, at 5 µM).
Take `COc1cc2nc(N3CCN(C(=O)c4ccco4)CC3)nc(N)c2cc1OC`: the inhibition in [11] was -1% (inactive). Besides, the fluorescence ratio (interference) in assay [12] is 0.9 (inactive). Also, the remaining activity in assay [13] is 96.4% (inactive). Moreover, the AC50 in [14] was 26.4 µM (active); in [7] it was 14.8 µM (active). Moreover, in assay [15], the outcome was inactive.
Turning to `O=C1N=C(O)CN1/N=C/c1ccc(-c2ccc([N+](=O)[O-])cc2)o1`, in assay [1], the fluorescence slope change is 54.9% (active). This compound returned an inclusion score in assay [2] of 1.5. Also, in assay [13], the remaining activity was 110% (inactive).
Take `O=c1n(CCCN2CCN(c3cccc(Cl)c3)CC2)nc2ccccn12`: the fluorescence slope change in [1] is 85.5% (active). Also, in [2], the inclusion score came out at 2. The period change in [16] was -0.06 h (inactive). Moreover, in assay [11], the inhibition is 0% (inactive). Besides, the fluorescence ratio (interference) in assay [12] is 1 (inactive). The result in [3], in assay [4], in assay [14], in [7] and in assay [15] was inactive.
In the case of `CN(C)CCOC(c1ccccc1)c1ccccc1`, the inclusion score in assay [2] was 2. Moreover, the period change in assay [16] is -0.01 h (inactive). Further, the inhibition in assay [11] was -1% (inactive). Moreover, the fluorescence ratio (interference) in assay [12] was 1 (inactive). In addition, the outcome in assay [4], in assay [5], in [6], in [7], in assay [17] and in [8] was inactive. For the same compound, the result in assay [15] was inactive.
In the case of `CC1(C)O[C@@H]2C[C@H]3[C@@H]4C[C@H](F)C5=CC(=O)C=C[C@]5(C)[C@H]4[C@@H](O)C[C@]3(C)[C@]2(C(=O)CO)O1`, in assay [1], the fluorescence slope change is 24.8% (inactive). In addition, the call in [18], in [5], in assay [6], in assay [17] and in assay [8] was inactive.
In the case of `CCC(=O)O[C@]1(C(=O)CCl)[C@@H](C)C[C@H]2[C@@H]3CCC4=CC(=O)C=C[C@]4(C)[C@@]3(F)[C@@H](O)C[C@@]21C`, the call in assay [18], in [3], in assay [4], in assay [5], in [7] and in [17] was inactive.
